Results filed as inconclusive are left out. Values without a mark were called inactive. Active and inactive are the calls of the source. The call rests on the fitted dose curve; in most records, active means well fitted inhibition curve with a large enough effect; inconclusive means small, poorly fitted or top-dose-only effect; inactive means no such curve, though single readings can be large or run the other way.
On the % scale 0 is the no-effect control and ±100 the full control effect; potency means the concentration at half of the fitted maximal effect.

Sequence of Tumor susceptibility gene 101 protein (Homo sapiens) (Q99816 whole entry, looked up, the tested form may be a part): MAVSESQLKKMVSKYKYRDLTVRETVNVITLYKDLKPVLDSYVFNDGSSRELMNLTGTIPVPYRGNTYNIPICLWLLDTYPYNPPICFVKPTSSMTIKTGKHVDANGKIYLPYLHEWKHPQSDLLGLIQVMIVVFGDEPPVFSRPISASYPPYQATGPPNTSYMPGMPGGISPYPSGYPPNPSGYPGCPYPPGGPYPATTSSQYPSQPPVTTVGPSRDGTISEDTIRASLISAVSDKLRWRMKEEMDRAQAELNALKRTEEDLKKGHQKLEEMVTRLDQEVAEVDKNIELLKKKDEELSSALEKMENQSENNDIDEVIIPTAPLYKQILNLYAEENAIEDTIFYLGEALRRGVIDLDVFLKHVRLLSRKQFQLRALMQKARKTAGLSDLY

This assay has as its target Tumor susceptibility gene 101 protein (Homo sapiens) (UniProt Q99816). Description: qHTS Assay for Iinhibitors of HIV-1 Budding by Blocking the Interaction of PTAP/TSG101: Hit Validation in TR assay. The following applies: Tsg101 binding domain + Texas Red-labeled PTAP peptide, fluorescence polarization, 20 min; series mostly up to 57.5 µM; activity change, negative = inhibition: at the top concentration. An excerpt:
Stages of the HIV-1 replication cycle, specifically virus assembly and release, provide underexploited targets for the development of novel antiviral inhibitors. The late stages of HIV-1 replication are mediated by the Gag precursor protein, Pr55Gag. Expression of Pr55Gag is both necessary and sufficient for the production of virus-like particles from Gag-expressing cells. The Gag protein hijacks key host proteins involved in endocytic machinery of the host cell to promote endosomal processing and viral budding. The budding process requires a direct interaction between a […] (PTAP) motif in the p6 domain of Gag and the cellular endosomal sorting protein known as Tsg101. In this way, the Gag PTAP motif promotes the host cells to recruit viral particles to the plasma membrane where the new viral particles are released, effectively turning the host cells into viral factories. A fluorescence anisotropy assay has been developed to quantitatively measure the PTAP-Tsg101 interaction which can be used to screen for inhibitors of this interaction.
This hit validation assay is similar to the primary assay but uses the Texas Red label instead of FITC.
NIH Molecular Libraries Probe Production Network [MLPCN]
NIH Chemical Genomics Center [NCGC]
PI Name: Dr. Eric Freed, NCI
Two uL of the Tsg101 binding domain in buffer (10 mM HEPES pH 7.5; 0.15 M NaCl, 0.01% Tween 20; 3 mM EDTA;0.1 mM TCEP) was dispensed into Greiner black MB 1536-well plates (final concentration 10 uM). Then, 23 nL of compounds or DMSO were delivered to each well using a pin tool. Finally, 2 uL of a TR-labeled peptide containing the PTAP motif (1) in the same buffer was dispensed (50 nM final concentration) and the binding was allowed to proceed for 20 min. at r.t. Fluorescent polarization was determined using TR excitation and polarized emission filters on a Perkin Elmer Viewlux.
Keywords: Tsg101, PTAP, Gag, HIV, fluorescent polarization, MLSMR, MLPCN, NIH Roadmap, qHTS, NCGC
Regarding `O=c1cc2oc3cc(O)c(O)cc3c(-c3ccccc3O)c-2cc1O`, the Potency is 16.3 µM (active).

Take `CCn1c(/C=C/c2cc[n+](C)cc2)nc2ccccc21`: the “activity change, negative = inhibition” value was -15.3%. `COc1ccccc1N1C(=O)C2C(C(=O)c3ccccc3)=NN(c3ccc(C)cc3)C2C1=O` (stereo not given): the “activity change, negative = inhibition” value was 24.6%. Still for that read-out and setting: the value for `O=c1nc2c(O)cccn2c2c1c(=O)[nH]c1ccccc12` was 8.39%.

`O=c1oc2cc(O)ccc2cc1-c1nc2c(s1)CCc1ccccc1-2`: the “activity change, negative = inhibition” value is -8.4%. In the case of `Cn1c(=O)c(Nc2ccc(O)cc2)c2c3c(cccc31)C(=O)c1ccccc1-2`, the “activity change, negative = inhibition” value was -2.4%. Regarding `CC(=O)N/N=C/c1cc(C(C)C)cc(/C=N/NC(C)=O)c1O`, the “activity change, negative = inhibition” value was 19.8%. In the case of `CCC1CCCCN1C(=O)c1cc2cc(Br)ccc2oc1=O` (stereo not given), the “activity change, negative = inhibition” value is -6.72%. Regarding `Oc1ccc2ccccc2c1-c1sc(Nc2ccccc2)n[n+]1-c1ccc(F)cc1`, the “activity change, negative = inhibition” value was 3.44%. As for `O=C(NCc1cccc(C(F)(F)F)c1)c1cccc2c1C(=O)c1ccc(N3CCC(Cc4ccccc4)CC3)cc1S2(=O)=O`, the “activity change, negative = inhibition” value is -7.43%.

On to `CC1CC=C2C(C#N)=C(N)C(C#N)(C#N)C(c3cccs3)C2C1` (stereo not given), for which the “activity change, negative = inhibition” value was 4.26%. On the same count and under the same terms, the value for `Cc1nc2ccccc2n2c(O)c(CC(=O)O)cc12` was 17.7%; that for `O=C(CCl)N1c2ccccc2Oc2ccc3ccccc3c21` was -7.01%; that for `COc1cccc(NC(=O)/C(C#N)=C/c2ccc(-c3ccc(C)cc3)o2)c1` was 21.1%. Turning to `COc1ccc2ccccc2c1C(O)c1nccn1C` (stereo not given), the “activity change, negative = inhibition” value is -39.1%. As for `Cc1cccc(N=Nc2c(O)[nH]c3ccc(F)cc23)c1`, the “activity change, negative = inhibition” value is -2.4%. On the same count and under the same terms, the value for `Oc1ccc2ccc3cccc[n+]3c2c1` was 37%. Take `CC1C2C(c3ccccc3)N(C)C(=O)N(C)C2N(C)C(=O)N1C` (stereo not given): the “activity change, negative = inhibition” value is -10.7%. Turning to `S=C(NCc1ccccc1)Nc1cccc(Cl)c1`, the “activity change, negative = inhibition” value is -0.728%. Take `O=[N+]([O-])c1cc(Cl)c2cccnc2c1O`: the “activity change, negative = inhibition” value is -23.7%. With `CCCCOc1ccc(C2OC34CCCCC3C(C#N)(C#N)C2(C#N)C(=N)O4)cc1` (stereo not given), the “activity change, negative = inhibition” value is -11.2%. `COc1ccc(-c2onc3ccc(C(C)=O)cc23)cc1`: the “activity change, negative = inhibition” value was -8.57%. Turning to `N#C/C(=C\C=C\c1ccccc1)c1nc(-c2ccc3c(c2)OCO3)cs1`, the “activity change, negative = inhibition” value is 62.8%. In the case of `O=C1c2ccccc2-c2onc3ccc(NCc4ccco4)c1c23`, the “activity change, negative = inhibition” value was -15.9%. Still for that read-out and setting: the value for `O=C(NCc1cccc(F)c1)c1cccc2c1C(=O)c1ccc(N3CCCC3)cc1S2(=O)=O` was 33.2%; that for `O=C1/C(=C/c2ccco2)Oc2c1ccc(O)c2CN1CCCCC1` was -10.8%. In the case of `Cc1c(C(=O)N(C)c2cccc(C(F)(F)F)c2)sc2nc3n(c(=O)c12)CCCCC3`, the “activity change, negative = inhibition” value was -10.5%. Turning to `COc1ccccc1Nc1nc2ccc(C)cc2cc1C#N`, the “activity change, negative = inhibition” value is -8.34%.

For the compound `CCOc1ccc(NC(=O)N(C2CCCCC2)C(C)c2ccncc2)cc1` (stereo not given), the “activity change, negative = inhibition” value was -7.55%. For the compound `O=C(OCCN1C(=O)c2cccc3c(N4CCOCC4)ccc(c23)C1=O)c1ccc(Cl)cc1`, the “activity change, negative = inhibition” value is -16.3%.

Turning to `CCCCOC(=O)c1ccc(NC(=O)/C(C#N)=C/c2ccc(-c3ccccc3)o2)cc1`, the “activity change, negative = inhibition” value was -17.3%. On to `COC(=O)c1cc2c(N)c(C(=O)c3ccc(Cl)cc3)sc2nc1C(OC)OC`, for which the “activity change, negative = inhibition” value was -2.6%. For the compound `COc1ccc(OC)c(/C=C2\N=C(c3ccccc3)OC2=O)c1`, the “activity change, negative = inhibition” value was -9.86%. Regarding `C[C@H](O)C(=O)C1=Nc2c(nc(N)[nH]c2=O)NC1`, the “activity change, negative = inhibition” value is -24%. With `Cc1ccc(OC(=O)c2ccc3nc(C)sc3c2)cc1`, the “activity change, negative = inhibition” value was 21%. For the compound `CC(C)(C)N=Cc1c(O)ccc2oc3c(c12)CCCC3`, the “activity change, negative = inhibition” value was -591% [at 57.5 µM, above what the read-out allows, likely interference]. Turning to `CCCn1nc(-c2ccccc2)c2nc3ccccc3nc21`, the “activity change, negative = inhibition” value is 11.5%. Consider `Cc1cc2nc3c(=O)n(CCc4ccccc4)c(=O)[nH]c3nc2cc1N`, for which the “activity change, negative = inhibition” value was -0.59%. `CCOC(=O)C1CCCN(c2nc3ccccc3nc2C(C#N)C(=O)NCc2ccccc2)C1` (stereo not given): the “activity change, negative = inhibition” value is 3.32%. As for `O=C(O)[C@@H]1[C@H]2C[C@H]3c4[nH]c5ccccc5c4CCN3C[C@@H]2CC[C@@H]1O`, the Potency is 13 µM (active).
